Compound activity deposited in PubChem by National Center for Advancing Translational Sciences (NCATS).
Cycloheximide cs: affects cycloheximide protein synthesis inhibition readout, counter-screen | cell reporter, cycloheximide protein synthesis inhibition counterscreen | actives 12% (n = 300,000) | max response, %; in the data active = max response mostly above about 13%, no sharp cut-off; inactive = mostly below about 14%; note: read at 38.3 µM for the half of the compounds with a filed dose; 0% is about no effect
FBPA Giardia inh: Giardia lamblia aldolase inhibition; actives 0.71% (n = 290,000); purified Giardia FBPA; Potency, µM (top dose mostly 59.6 µM), for the others: at the top dose activity, negative = inhibition, hits mostly inhibitors; note: potency is the fitted concentration of half-maximal effect; % is set by controls: 0 for no effect and ±100 for the full control effect; nearly all actives have a fitted effect of over 55% in size
Target sequence (A8B2U2 whole entry, looked up): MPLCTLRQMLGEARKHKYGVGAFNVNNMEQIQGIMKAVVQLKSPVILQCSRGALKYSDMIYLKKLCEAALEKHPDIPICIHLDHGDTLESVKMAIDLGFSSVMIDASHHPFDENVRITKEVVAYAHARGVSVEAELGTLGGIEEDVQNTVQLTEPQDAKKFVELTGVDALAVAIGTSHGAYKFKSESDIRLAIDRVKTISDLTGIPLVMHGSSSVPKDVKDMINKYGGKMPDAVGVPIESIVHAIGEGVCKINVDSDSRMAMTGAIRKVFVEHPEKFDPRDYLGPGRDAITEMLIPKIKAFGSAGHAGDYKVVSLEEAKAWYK
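Giardia FBPA (40 nM reagent) was preincubated 10 min at RT with compound (up to 57.5 uM final), then substrate plus GAPDH/TPI/NAD/arsenate coupling system with diaphorase/resazurin was added; resorufin fluorescence (525/598 nm) was read after 20 min.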
LmPK inh: inhibitors of Leishmania mexicana pyruvate kinase. Q27686. purified LmPK, Kinase-Glo ATP luminescence, 1 h. Potency, µM (titrated, usually from 57.5 µM), for inactives: top-dose activity change, negative = inhibition, actives largely listed as inhibitors. actives 0.37% (n = 290,000); note: potency is the fitted concentration of half-maximal effect; % is set by controls: 0 for no effect and ±100 for the full control effect
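Purified LmPK (0.1 nM) with 0.5 mM PEP and 0.1 mM ADP in imidazole buffer pH 7.2 with MgCl2/KCl, 1 h at room temperature. ATP formed was read by luciferase luminescence and normalized to no-enzyme and uninhibited controls.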
Tb PYK inh: T. brucei pyruvate kinase inhibition. Q57TT1. TbPYK enzyme, Kinase-Glo Plus ATP luminescence, 45 min. Potency, µM (series often up to 76.8 µM), for the others: top-dose activity, negative = inhibition, usual class: inhibitors. actives 0.12% (n = 410,000); note: potency is the fitted concentration of half-maximal effect; % is set by controls: 0 for no effect and ±100 for the full control effect; nearly all actives have a fitted effect of over 50% in size
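Screened from lowest to highest concentration, compounds were pinned into TbPYK/substrate mixtures, and ADP (130 uM final) was added. Plates sat at room temperature for 45 min prior to Kinase-Glo Plus detection by luminescence.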
Shiga toxin inh: inhibitors of Shiga toxin in Vero cells. AID 2315. inhibition, % at 38.7 µM. actives 9.2% (n = 290,000). Vero cells, Shiga toxin protein synthesis inhibition reporter; in the data active = inhibition mostly above about 28%, no sharp cut-off; inactive = mostly below about 43%; note: 0% is about no effect
RE007 growth inh: less growth of the S. pombe RE007 Vpr strain | S. pombe RE007 Vpr strain, BacTiter-Glo ATP luminescence, 24 h | Potency, µM (doses to about 92.2 µM), for the others: at the highest dose activity change, negative = less growth, actives largely listed as inhibitors | actives 0.21% (n = 360,000) | AID 651644; active = well fitted falling curve with a large enough effect; inconclusive = small, poorly fitted or top-dose-only effect; inactive = no such curve, though single readings can be large or run the other way; note: potency is the fitted concentration of half-maximal effect; % is set by controls: 0 for no effect and ±100 for the full control effect; nearly all actives have a fitted effect of over 50% in size
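Fission yeast RE007 carrying one integrated HIV-1 vpr copy, seeded at OD 0.01 in PMG+AL medium with 23 nL pinned compound. Grown 24 h at 30 degrees; viability read by BacTiter-Glo luminescence after 5 min.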
An asterisk follows results filed as active; i = inactive; ? = inconclusive; nt = no result given; [ ] = dose if it differs, or a comment. The entries come from a sample that favours hits as a whole. Unless noted, calls come from the whole dose curve; as a rule, active = well fitted curve in the direction sought with a large enough effect; inconclusive = small, poorly fitted or top-dose-only effect, or another doubt; inactive = no such curve, though single readings can be large; an effect the other way counts as inactive or inconclusive.

SMILES	Cycloheximide cs	FBPA Giardia inh	LmPK inh	Tb PYK inh	Shiga toxin inh	RE007 growth inh
Cc1ccc(NC(=O)c2cnccn2)c(Br)c1	25.9*	10.2%	9.6%	1.7%	nt	-25.2%
O=C(Nc1ccc(S(=O)(=O)N(Cc2ccccc2)c2ccccc2)cc1)c1ccc([N+](=O)[O-])cc1	nt	nt	nt	4.4%	nt	nt
COc1cccc(C(=O)Nc2ccc(NC(=O)C3C4C=CC(C4)C3C(=O)O)cc2)c1 (centres undefined)	40.8*	nt	-1.6%	1.5%	141.7*	-10.6%
COc1ccc(/C=C/C(=O)Nc2cccc(S(=O)(=O)N3CCOCC3)c2)cc1OC	nt	nt	nt	-0.7%	nt	2.2%
COc1ccc(-c2cc(C(=O)Nc3ccc(F)cc3F)no2)cc1	-0.6	5.4%	1.7%	1.5%	1.3	4.9%
COc1ccc(Nc2nccc(NCCO)n2)cc1	41.2*	-0.3%	nt	nt	71.8*	nt
CN=c1scc(-c2ccc([N+](=O)[O-])cc2)n1/N=C/c1ccco1	27.1*	3.2%	0.5%	-6.4%	90.9*	-4.0%
O=C(N/N=C/c1ccc(F)cc1)c1sccc1OCc1ccc(F)cc1	12.8	4.9%	1.5%	-1.1%	50.5	0.5%
Cc1nnc(SCC(=O)Nc2cccc(S(=O)(=O)NC3=NCCCCC3)c2)n1Cc1ccccc1	-1.3	5.0%	1.7%	-1.1%	-4.1	-12.1%
CSc1ccc(/C=N/NC(=O)c2cc(O)cc(O)c2)cc1	22.2*	1.7%	?	-6.0%	40.8*	-9.4%
CC(C)C(=O)Nc1nnc(CCc2ccccc2)s1	18.7*	12.9%	1.7%	1.9%	30.0	nt
Nc1ccc(Cc2nc3c(ccc4ccccc43)[nH]2)cc1	45.8*	-14.4%	0.2%	0.0%	97.0*	14.8%
CC(C)(C)c1ccc(C(=O)NNC(=S)NCC2CCCO2)cc1 (centres undefined)	8.7	4.1%	0.1%	-10.0%	26.2	13.5%
CC[C@]12CCCN3CCc4c(n(c5ccccc45)C(=O)C1)[C@H]32	nt	5.2%	nt	nt	nt	nt
COc1ccc(C(=O)Nc2ccc3nc(N4CCC(C)CC4)cc(C)c3c2)cc1	nt	nt	nt	3.6%	nt	nt
O=C(NCC(c1cccnc1)N1CCOCC1)Oc1ccccc1 (centres undefined)	23.7*	3.7%	0.8%	-6.0%	74.7*	1.7%
CSCCOC(=O)C1=C(C)NC(=O)NC1c1ccc2c(c1)OCO2 (centres undefined)	-2.1	8.3%	-2.7%	-2.7%	-4.4	22.5%
COc1cc(/C=N/NC(=O)c2ccccc2O)ccc1OCC(=O)Nc1ccccc1	14.5*	-18.8%	0.6%	-3.7%	19.4	1.0%
C/C(N)=C(/C#N)C(=O)COC(=O)c1cc2c(s1)CCC(C)C2 (centres undefined)	67.7*	-6.4%	9.1%	-19.5%	93.2*	20.6%
Clc1ccccc1-c1nc(-c2cccnc2)no1	24.6*	4.8%	-27.6%	-0.9%	83.4*	?
Cc1c(NC(=O)c2cc(-c3cccc(O)c3)on2)c(=O)n(-c2ccccc2)n1C	nt	nt	nt	-1.4%	nt	nt
O=C(Nc1ccc([N+](=O)[O-])cc1)C(=O)Nc1cccc(C(=O)O)c1	-5.8	0.3%	25.1µM*	?	-13.9	?
CS(=O)(=O)c1ccc2nc(NC(=O)C3=NN(c4ccccc4)C(=O)CC3)sc2c1	-3.7	-0.8%	10.3%	2.0%	-10.9	-5.0%
CN(C)c1ccc(C=NN2CCCCCC2)cc1	nt	nt	nt	-9.8%	nt	4.3%
C=CCNc1nc(-c2ccc(OC)cc2OC)cs1	38.0*	?	0.0%	6.4%	69.2*	-23.6%
O=C1CCCC2=C1C1O[C@](CCCCN3C(=O)c4ccccc4C3=O)(Cc3ccccc31)O2	-2.3	-10.4%[12.9 µM]	-3.1%[11.5 µM]	nt	i	nt
Nc1nccc(-c2ccc3noc(-c4ccc(Cl)cc4)c3c2)n1	nt	nt	nt	0.0%	nt	nt
COc1cccc(CNC(=O)CCc2nnc3n(C)c(=O)c4sccc4n23)c1	nt	nt	nt	-0.6%	nt	nt
Cc1ccc(C(=O)OC(C)C(=O)NC(C)CCc2ccccc2)o1 (centres undefined)	nt	nt	nt	-8.4%	nt	4.8%
COc1ccc(-c2nc(-c3ccncc3)no2)cc1	53.1*	11.2%	-8.7%	0.0%	88.4*	4.5%
